According to PubChem BioAssay (NCATS):
Results filed as inconclusive are left out. The source made the active and inactive calls. Calls come from the whole dose curve; as a rule, active = well fitted inhibition curve with a large enough effect; inconclusive = small, poorly fitted or top-dose-only effect; inactive = flat fitted curve, though single readings scatter.

Key:
PAD = test: qHTS profiling for inhibitors of Plasmodium falciparum proliferation (AID 504749);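 note: 0% = DMSO vehicle and full inhibition = artemisinin control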; settings: P. falciparum in erythrocytes, SYBR Green DNA, 72 h; series mostly up to 28.7 µM
Procedure, shortened: (§1)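 Fluorescence of SYBR Green-bound parasite DNA, read at 485/535 nm, served as the growth measure. Infected erythrocytes were cultured with compound 72 h; artemisinin (0.29 uM) and DMSO wells defined the normalization range.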

PC15 = test: as above; settings: P. falciparum in erythrocytes, SYBR Green DNA, 72 h; series mostly up to 28.7 µM
Procedure, shortened: as §1

PC26 = test: as above; settings: P. falciparum in erythrocytes, SYBR Green DNA, 72 h; series mostly up to 28.7 µM
Procedure, shortened: as §1

PC49 = test: as above; settings: P. falciparum in erythrocytes, SYBR Green DNA, 72 h; series mostly up to 28.7 µM
Procedure, shortened: as §1

SC27B = test: as above; settings: P. falciparum in erythrocytes, SYBR Green DNA, 72 h; series mostly up to 28.7 µM
Procedure, shortened: as §1

TAB109 = test: as above; settings: P. falciparum in erythrocytes, SYBR Green DNA, 72 h; series mostly up to 28.7 µM
Procedure, shortened: as §1

TAB113 = test: as above; settings: P. falciparum in erythrocytes, SYBR Green DNA, 72 h; series mostly up to 28.7 µM
Procedure, shortened: as §1

TAB165 = test: as above; settings: P. falciparum in erythrocytes, SYBR Green DNA, 72 h; series mostly up to 28.7 µM
Procedure, shortened: as §1

W2 = test: as above; settings: P. falciparum in erythrocytes, SYBR Green DNA, 72 h; series mostly up to 28.7 µM
Procedure, shortened: as §1

CRL-7250 = normal cell line; test: Cytotoxic Profiling of Annotated Libraries Using Quantitative High-Throughput Screening (AID 1296008); settings: Five cell lines viability, CellTiter-Glo ATP luminescence, 48-72 h; active compounds read low; for max response: % is set by controls: 0 for no effect and ±100 for the full control effect
Procedure, shortened: (§2)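 Compounds were pin-transferred onto cells and incubated 48 or 72 hr at 37 degree Celsius, 95% humidity. CellTiter-Glo was added, plates sat 10 min at room temperature, then ATP-coupled luminescence was imaged as the viability read-out.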

HEK293 = test: as above; settings: Five cell lines viability, CellTiter-Glo ATP luminescence, 48-72 h; active compounds read low
Procedure, shortened: as §2

HaCat = test: as above; settings: Five cell lines viability, CellTiter-Glo ATP luminescence, 48-72 h; active compounds read low
Procedure, shortened: as §2

KB-3-1 = test: as above; settings: Five cell lines viability, CellTiter-Glo ATP luminescence, 48-72 h, active compounds read low
Procedure, shortened: as §2

NIH3T3 = test: as above; settings: Five cell lines viability, CellTiter-Glo ATP luminescence, 48-72 h; active compounds read low
Procedure, shortened: as §2

MCC-13 = test: qHTS assay to identify novel small-molecules to repurpose for Merkel cell carcinoma treatment (AID 1296009); settings: MCC and control cell lines, CellTiter-Glo viability, 72 h; series mostly up to 46 µM; note: % is set by controls: 0 for no effect and ±100 for the full control effect
Procedure, shortened: (§3)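 Luminescence from CellTiter-Glo, read 10 min after addition at room temperature, reported viability following a 72 hr, 37 degree celsius treatment with NPC or MIPE compounds in titration; values normalized to plate controls.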

MCC-26 = test: as above; settings: MCC and control cell lines, CellTiter-Glo viability, 72 h; series mostly up to 46 µM
Procedure, shortened: as §3

MKL-1 = test: as above; settings: MCC and control cell lines, CellTiter-Glo viability, 72 h; series mostly up to 46 µM
Procedure, shortened: as §3

P94_40 = test: qHTS profiling for inhibitors of Plasmodium falciparum proliferation (AID 504749);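 note: 0% = DMSO vehicle and full inhibition = artemisinin control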; settings: P. falciparum in erythrocytes, SYBR Green DNA, 72 h; series mostly up to 28.7 µM
Procedure, shortened: as §1
Note: nearly all actives have a fitted effect of over 60% in size.

CC(C)CCCC(C)CCCC(C)CCCCC(C)CCCC(C)CCCC(C)C (configuration not stated)
inactive: Potency (PAD) | Potency (PC15) | Potency (PC26) | Potency (PC49) | Potency (SC27B) | Potency (TAB109) | Potency (TAB113) | Potency (TAB165) | Potency (W2) | outcome (CRL-7250) | max response (HEK293) -6.17% | max response (HaCat) -19.8% | max response (KB-3-1) 12.8% | max response (NIH3T3) -1.47% | outcome (MCC-13) | outcome (MCC-26) | outcome (MKL-1)

NS(=O)(=O)c1cc(C2(O)NC(=O)c3ccccc32)ccc1Cl (configuration not stated)
inactive: max response (CRL-7250) -0.145% | max response (HEK293) -4.45% | max response (HaCat) 3.24% | max response (KB-3-1) -1.8% | outcome (NIH3T3) | outcome (MCC-13) | outcome (MKL-1)

CCCCCCCC(=O)OCC(O)CO (configuration not stated)
inactive: Potency (P94_40) | Potency (PAD) | Potency (PC15) | Potency (PC26) | Potency (PC49) | Potency (SC27B) | Potency (TAB109) | Potency (TAB113) | Potency (TAB165) | Potency (W2) | max response (CRL-7250) -18.7% | max response (HEK293) -8.91% | max response (HaCat) -12% | max response (KB-3-1) -2.18% | max response (NIH3T3) -10.3% | outcome (MCC-13) | outcome (MCC-26) | outcome (MKL-1)

Cn1c([N+](=O)[O-])cnc1COC(N)=O
inactive: Potency (P94_40) | Potency (PAD) | Potency (PC15) | Potency (PC26) | Potency (PC49) | Potency (SC27B) | Potency (TAB109) | Potency (TAB113) | Potency (TAB165) | Potency (W2) | max response (CRL-7250) -9.26% | max response (HEK293) 2.06% | max response (HaCat) -19.4% | max response (KB-3-1) -4.93% | max response (NIH3T3) 2.03% | outcome (MCC-13) | outcome (MCC-26) | outcome (MKL-1)

CC(=O)N(CC(O)CN(C(C)=O)c1c(I)c(C(=O)NCC(O)CO)c(I)c(C(=O)NCC(O)CO)c1I)c1c(I)c(C(=O)NCC(O)CO)c(I)c(C(=O)NCC(O)CO)c1I (configuration not stated)
inactive: max response (CRL-7250) -0.159% | max response (HEK293) -0.57% | max response (HaCat) -14.3% | max response (KB-3-1) 0.0705% | outcome (NIH3T3) | outcome (MCC-13) | outcome (MKL-1)

O=c1[nH]c2cc(C(F)(F)F)c(N3CCOCC3)cc2n(CP(=O)(O)O)c1=O
inactive: Potency (P94_40) | Potency (PAD) | Potency (PC15) | Potency (PC26) | Potency (PC49) | Potency (SC27B) | Potency (TAB109) | Potency (TAB113) | Potency (TAB165) | Potency (W2) | outcome (CRL-7250) | max response (HEK293) 2.88% | max response (HaCat) 2.4% | max response (KB-3-1) 8.61% | outcome (NIH3T3) | outcome (MCC-13) | outcome (MKL-1)

CCc1cccc(CC)c1NC(=O)CN(CC(=O)O)CC(=O)O
inactive: Potency (P94_40) | Potency (PAD) | Potency (PC15) | Potency (PC26) | Potency (PC49) | Potency (SC27B) | Potency (TAB109) | Potency (TAB113) | Potency (TAB165) | Potency (W2) | max response (CRL-7250) -19.6% | max response (HEK293) -1.81% | max response (HaCat) -2.45% | max response (KB-3-1) -15.5% | max response (NIH3T3) -0.454% | outcome (MCC-13) | outcome (MCC-26) | outcome (MKL-1)

NC(=O)c1ccc([N+](=O)[O-])cc1Cl
inactive: Potency (P94_40) | Potency (PC49) | Potency (SC27B) | max response (CRL-7250) 3.21% | max response (HEK293) -0.167% | max response (HaCat) -15.2% | max response (KB-3-1) 1.89% | outcome (NIH3T3) | outcome (MCC-13) | outcome (MCC-26) | outcome (MKL-1)

Cc1c(C)c2c(c(C)c1OC(=O)c1cccnc1)CC[C@@](C)(CCC[C@H](C)CCC[C@H](C)CCCC(C)C)O2
inactive: Potency (P94_40) | Potency (PAD) | Potency (PC15) | Potency (PC26) | Potency (PC49) | Potency (SC27B) | Potency (TAB109) | Potency (TAB113) | Potency (TAB165) | Potency (W2) | outcome (CRL-7250) | max response (HEK293) -1.31% | max response (HaCat) 0.9% | max response (KB-3-1) 1.29% | outcome (NIH3T3) | outcome (MCC-13) | outcome (MCC-26) | outcome (MKL-1)

O=C(CN1CCNCC1)NC1CCCCC1
inactive: Potency (P94_40) | Potency (PAD) | Potency (PC15) | Potency (PC26) | Potency (PC49) | Potency (SC27B) | Potency (TAB109) | Potency (TAB113) | Potency (TAB165) | Potency (W2) | max response (CRL-7250) -5.07% | max response (HEK293) -4.92% | max response (HaCat) 0.716% | max response (KB-3-1) 2.43% | outcome (NIH3T3) inactive; activator | outcome (MCC-13) | outcome (MCC-26) | outcome (MKL-1)

CC(C)CCOC(=O)c1ccc(N(C)C)cc1
inactive: Potency (P94_40) | Potency (PAD) | Potency (PC15) | Potency (PC26) | Potency (PC49) | Potency (SC27B) | Potency (TAB109) | Potency (TAB113) | Potency (TAB165) | Potency (W2) | max response (CRL-7250) -21% | max response (HEK293) -23.8% | max response (HaCat) -5.98% | max response (KB-3-1) 11.7% | max response (NIH3T3) -25.1% | outcome (MCC-13) | outcome (MCC-26) | outcome (MKL-1)

Cc1ncc(CO)c(CN)c1O
inactive: Potency (P94_40) | Potency (PC15) | Potency (PC26) | Potency (PC49) | Potency (SC27B) | Potency (TAB109) | Potency (TAB113) | Potency (TAB165) | max response (CRL-7250) -0.831% | max response (HEK293) -5.62% | max response (HaCat) -4.24% | max response (KB-3-1) -2% | outcome (NIH3T3) | outcome (MCC-13) | outcome (MKL-1)
